Experimental data reported in PubChem BioAssay (NCATS).
Inconclusive results are not listed. The source made the active and inactive calls. The call rests on the fitted dose curve; in most records, active means well fitted curve in the direction sought with a large enough effect; inconclusive means small, poorly fitted or top-dose-only effect, or another doubt; inactive means no such curve, though single readings can be large; an effect the other way counts as inactive or inconclusive.

What was measured:
[1] = tested on: HACAT; experiment: qHTS assay to identify novel small-molecules to repurpose for Merkel cell carcinoma treatment (AID 1296009); details: MCC and control cell lines, CellTiter-Glo viability, 72 h; at 44.8 µM (top of the series) unless noted; further: nearly all actives have a fitted effect of over 60% in size
Procedure, shortened: (§1)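 Cells exposed to NPC (8-point) and MIPE (11-point) compound dilutions for 72 hr at 37 degree celsius; viability read by CellTiter-Glo luminescence, normalized to no-cell and DMSO in-plate controls.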

[2] = tested on: NIH3T3; experiment: as above; details: MCC and control cell lines, CellTiter-Glo viability, 72 h; at 44.8 µM (top of the series) unless noted
Procedure, shortened: as §1

[3] = tested on: C33A; experiment: Primary qHTS to identify gynecologic anti-cancer compounds using libraries of approved drugs and bioactive compounds (AID 1345084); details: Gynecologic cancer cell panel viability, ATPlite luminescence, 48 h; series mostly up to 57.5 µM; further: on the % scale 0 is the no-effect control and ±100 the full control effect; nearly all actives have a fitted effect of over 55% in size
Procedure, shortened: (§2)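 ATP-based viability (ATPlite), 1,000 cells/well, 16 h pre-incubation, 48 h compound at 37 C, 5% CO2, 15 min RT before read.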

[4] = tested on: CAOV3; experiment: as above; details: Gynecologic cancer cell panel viability, ATPlite luminescence, 48 h; series mostly up to 57.5 µM
Procedure, shortened: as §2

[5] = tested on: CASKI; experiment: as above; details: Gynecologic cancer cell panel viability, ATPlite luminescence, 48 h; series mostly up to 57.5 µM
Procedure, shortened: as §2

[6] = tested on: Es-2; experiment: as above; details: Gynecologic cancer cell panel viability, ATPlite luminescence, 48 h; series mostly up to 57.5 µM
Procedure, shortened: as §2

[7] = tested on: HeLa; experiment: as above; details: Gynecologic cancer cell panel viability, ATPlite luminescence, 48 h; series mostly up to 57.5 µM
Procedure, shortened: as §2

[8] = tested on: Hek293T; experiment: as above; details: Gynecologic cancer cell panel viability, ATPlite luminescence, 48 h, control line for the selectivity index; series mostly up to 57.5 µM
Procedure, shortened: as §2

[9] = tested on: JEG-3; experiment: as above; details: Gynecologic cancer cell panel viability, ATPlite luminescence, 48 h; series mostly up to 57.5 µM
Procedure, shortened: as §2

[10] = tested on: OV90; experiment: as above; details: Gynecologic cancer cell panel viability, ATPlite luminescence, 48 h; series mostly up to 57.5 µM
Procedure, shortened: as §2

[11] = tested on: PA-1; experiment: as above; details: Gynecologic cancer cell panel viability, ATPlite luminescence, 48 h; series mostly up to 57.5 µM
Procedure, shortened: as §2

[12] = tested on: Tov-21-G; experiment: as above; details: Gynecologic cancer cell panel viability, ATPlite luminescence, 48 h; series mostly up to 57.5 µM
Procedure, shortened: as §2

[13] = tested on: Tov112D; experiment: as above; details: Gynecologic cancer cell panel viability, ATPlite luminescence, 48 h; series mostly up to 57.5 µM
Procedure, shortened: as §2

[14] = tested on: SKOV3; experiment: as above; details: Gynecologic cancer cell panel viability, ATPlite luminescence, 48 h; series mostly up to 57.5 µM
Procedure, shortened: as §2

CC[C@@H]1[C@H]2CCCCN3C(=O)C[C@H]([C@@H]4[C@H]1OC(=O)[C@H]4C)[C@@H]23
inactive: outcome [1] | outcome [2] | Potency [3] | Potency [4] | outcome [5] | Potency [6] | Potency [7] | Potency [8] | Potency [9] | Potency [10] | Potency [11] | Potency [12] | Potency [13]

CC(=O)O[C@@H]1[C@H](O[C@@H]2O[C@H](CO)[C@@H](O)[C@H](O)[C@H]2O)[C@@H](O[C@@H]2O[C@@H](C)[C@H](O)[C@@H](O[C@@H]3O[C@H](CO)[C@@H](O)[C@H](O)[C@H]3O)[C@H]2O)[C@H](OC(=O)[C@]23CCC(C)(C)C[C@H]2C2=CCC4[C@@]5(C)C[C@H](O)[C@H](O[C@@H]6O[C@H](C(=O)O)[C@@H](O)[C@H](O)[C@H]6O)[C@@](C)(C(=O)O)C5CC[C@@]4(C)[C@]2(C)CC3)O[C@@H]1C (stereo not given in full)
inactive: outcome [1] inactive [at 9.27 µM] | outcome [2] inactive [at 9.27 µM] | activity change, negative = cytotoxicity [3] 2.77% [at 6.55 µM] | activity change, negative = cytotoxicity [4] -7.98% [at 6.55 µM] | activity change, negative = cytotoxicity [5] -0.483% [at 6.55 µM] | activity change, negative = cytotoxicity [6] -0.374% [at 6.55 µM] | activity change, negative = cytotoxicity [7] 0.873% [at 6.55 µM] | activity change, negative = cytotoxicity [8] 0.423% [at 6.55 µM] | activity change, negative = cytotoxicity [9] 0.0867% [at 6.55 µM] | activity change, negative = cytotoxicity [10] 12.5% [at 6.55 µM] | activity change, negative = cytotoxicity [11] 1.9% [at 6.55 µM] | activity change, negative = cytotoxicity [12] 0.569% [at 6.55 µM] | activity change, negative = cytotoxicity [13] 7.58% [at 6.55 µM]

CC(C)(O)C1CC=C(C(=O)OC[C@H]2O[C@@H](Oc3cc(C(=O)O)cc(O)c3O)[C@H](O)[C@@H](O)[C@@H]2O)CC1 (stereo not given in full)
inactive: outcome [1] inactive [at 17.4 µM] | outcome [2] inactive [at 17.4 µM] | Potency [3] | Potency [4] | outcome [5] | Potency [6] | Potency [7] | Potency [8] | Potency [9] | Potency [10] | Potency [11] | Potency [12] | Potency [13]

COCCN1CCC(C(=O)NO)(S(=O)(=O)c2ccc(Oc3ccc(OC(F)(F)F)cc3)cc2)CC1
inactive: outcome [1] | outcome [2] | Potency [3] | Potency [4] | outcome [5] | Potency [6] | Potency [7] | Potency [8] | Potency [9] | Potency [10] | Potency [11] | Potency [12] | Potency [13]

CC(=O)OC12CC(C)C(O)C1/C=C(/COC1OC(CO)C(O)C(O)C1O)CCC1C(/C=C(\C)C2=O)C1(C)C (stereo not given)
inactive: outcome [1] inactive [at 17.4 µM] | outcome [2] inactive [at 17.4 µM] | Potency [3] | Potency [4] | outcome [5] | Potency [6] | Potency [7] | Potency [8] | Potency [9] | Potency [10] | Potency [11] | Potency [12] | Potency [13]

C=C1C(O)C(OC(=O)c2ccccc2)C2C(C)(C(=O)O)CCCC2(C)C1CC/C(C)=C\CO (stereo not given)
inactive: outcome [1] inactive [at 17.4 µM] | outcome [2] inactive [at 17.4 µM] | Potency [3] | Potency [4] | outcome [5] | Potency [6] | Potency [7] | Potency [8] | Potency [9] | Potency [10] | Potency [11] | Potency [12] | Potency [13]

CC1CC(=O)C2C(O)(C1)CC(O)C13OC1c1c(O)cccc1C(=O)C23O (stereo not given)
inactive: outcome [1] | outcome [2] | Potency [3] | Potency [4] | outcome [5] | Potency [6] | Potency [7] | Potency [9] | Potency [10] | Potency [11] | Potency [14] | Potency [12] | Potency [13]

CC1(C)CCC2(C(=O)O)C(O)CC3(C)C(=CCC4C5(C)CCC(OC6OC(CO)C(O)C(O)C6OC6OC(CO)C(O)C(O)C6OC6OCC(O)(CO)C6O)C(C)(C)C5CCC43C)C2C1 (stereo not given)
inactive: outcome [1] inactive [at 9.27 µM] | outcome [2] inactive [at 9.27 µM] | activity change, negative = cytotoxicity [3] -3% [at 11.6 µM] | activity change, negative = cytotoxicity [4] 12.3% [at 11.6 µM] | activity change, negative = cytotoxicity [5] -10.6% [at 11.6 µM] | activity change, negative = cytotoxicity [6] -1.15% [at 11.6 µM] | activity change, negative = cytotoxicity [8] 13.1% [at 11.6 µM] | activity change, negative = cytotoxicity [9] -1.43% [at 11.6 µM] | activity change, negative = cytotoxicity [10] -4.37% [at 11.6 µM] | activity change, negative = cytotoxicity [11] -4.82% [at 11.6 µM] | activity change, negative = cytotoxicity [14] 9.15% [at 11.6 µM] | activity change, negative = cytotoxicity [12] -4.95% [at 11.6 µM] | activity change, negative = cytotoxicity [13] 1.07% [at 11.6 µM]

O=[N+]([O-])c1cc(Cl)ccc1S(=O)(=O)N1CCN(Cc2ccccc2)CC1
inactive: outcome [1] | outcome [2] | Potency [3] | Potency [4] | outcome [5] | Potency [6] | Potency [7] | Potency [9] | Potency [10] | Potency [11] | Potency [12] | Potency [13]

CC(C)(O)C1CCC2(C)CCCC(C)(O)C2C1 (stereo not given)
inactive: outcome [1] | outcome [2] | Potency [3] | outcome [5] | Potency [6] | Potency [7] | Potency [8] | Potency [9] | Potency [10] | Potency [11] | Potency [14] | Potency [12] | Potency [13]

Cc1ccccc1-n1nc(-c2c(-c3ccc(F)cc3)nn3c2NC[C@@H](CO)C3)ccc1=O
inactive: outcome [1] | outcome [2] | Potency [3] | Potency [4] | outcome [5] | Potency [6] | Potency [8] | Potency [9] | Potency [10] | Potency [11] | Potency [14] | Potency [12] | Potency [13]

COC(=O)c1[nH]c(=O)c2ccccc2c1-c1ccc[nH]1
inactive: outcome [1] | outcome [2] | Potency [3] | Potency [4] | outcome [5] | Potency [7] | Potency [9] | Potency [10] | Potency [11] | Potency [12]

O=C(O)/C=C/c1ccc(O[C@@H]2O[C@H](CO)[C@@H](O)[C@H](O)[C@H]2O)cc1
inactive: outcome [1] | outcome [2] | Potency [3] | Potency [4] | outcome [5] | Potency [6] | Potency [7] | Potency [8] | Potency [9] | Potency [10] | Potency [11] | Potency [12] | Potency [13]
